Data on 45 compounds can be found in paper PMC4336329 (PLoS ONE, 2015).

SMILES strings stand for the structures. The campaign covered roughly 310,000 compounds. About 14,000 (4.5%) showed an effect of 50% or more. The effect is printed as a negative number. Many of the other results were omitted from the sample, so strong results are more common in it than they were.
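Also: peak tail current of the secondary pulse compared with the same well before compound.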

In the experiment the target is human ether-à-go-go-related gene (hERG) potassium channel (human, UniProt Q12809). Description: primary screen, population patch clamp on CHO cells stably expressing hERG; higher = less effect of the substance.
Sequence of human ether-à-go-go-related gene (hERG) potassium channel (Q12809 whole entry, looked up): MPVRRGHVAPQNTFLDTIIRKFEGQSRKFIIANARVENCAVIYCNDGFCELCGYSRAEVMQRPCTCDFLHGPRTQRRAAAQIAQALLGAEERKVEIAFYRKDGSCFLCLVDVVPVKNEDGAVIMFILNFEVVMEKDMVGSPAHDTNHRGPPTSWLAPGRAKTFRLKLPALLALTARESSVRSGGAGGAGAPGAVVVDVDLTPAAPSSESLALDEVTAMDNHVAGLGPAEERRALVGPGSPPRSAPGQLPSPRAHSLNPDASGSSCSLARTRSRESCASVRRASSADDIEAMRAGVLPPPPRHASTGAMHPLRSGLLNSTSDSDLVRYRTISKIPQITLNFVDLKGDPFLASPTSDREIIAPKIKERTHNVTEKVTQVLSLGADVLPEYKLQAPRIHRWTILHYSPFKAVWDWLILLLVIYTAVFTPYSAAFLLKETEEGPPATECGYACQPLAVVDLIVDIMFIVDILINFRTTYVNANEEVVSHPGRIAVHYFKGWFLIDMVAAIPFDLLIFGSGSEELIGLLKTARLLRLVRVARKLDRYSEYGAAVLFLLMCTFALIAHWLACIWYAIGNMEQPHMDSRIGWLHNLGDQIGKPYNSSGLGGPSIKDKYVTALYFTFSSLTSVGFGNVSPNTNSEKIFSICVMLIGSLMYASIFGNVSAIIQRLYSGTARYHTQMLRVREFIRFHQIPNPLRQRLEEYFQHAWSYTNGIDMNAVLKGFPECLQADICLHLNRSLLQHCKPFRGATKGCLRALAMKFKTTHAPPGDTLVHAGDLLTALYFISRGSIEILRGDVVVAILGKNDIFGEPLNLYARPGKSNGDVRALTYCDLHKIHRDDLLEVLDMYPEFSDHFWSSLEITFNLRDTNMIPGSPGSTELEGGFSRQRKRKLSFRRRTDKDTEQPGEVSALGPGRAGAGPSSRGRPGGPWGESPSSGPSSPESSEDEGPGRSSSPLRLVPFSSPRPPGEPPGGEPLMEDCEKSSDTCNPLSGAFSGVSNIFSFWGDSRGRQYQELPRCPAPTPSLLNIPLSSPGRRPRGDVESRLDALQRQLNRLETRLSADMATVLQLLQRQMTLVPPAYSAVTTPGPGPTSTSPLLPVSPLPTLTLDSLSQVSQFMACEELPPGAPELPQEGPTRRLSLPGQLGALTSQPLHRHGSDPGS
As for `CCn1cc(CN2CCC(Oc3ccc(C(=O)N4CCCCC4)cc3)CC2)cn1`, the “hERG current change (%, negative = inhibition) at 10uM” value is given as -5.09%.
For the compound `CCOc1ccc(N(CC(=O)NCc2ccc(Cl)cc2)S(=O)(=O)c2ccccc2)cc1`, the “hERG current change (%, negative = inhibition) at 10uM” value is recorded as 20.4%.
Then `CCOC(=O)C1=NN(c2ccc(Cl)cc2)C(c2ccccc2)CC1=O` (stereo not drawn), with -5.12%; and `C=CCN1C(=O)C(C)(C)Nc2ccccc21`, with 6.7%.
Take `Cc1nn(C)c(Cl)c1CN1CCCC(C(=O)Nc2cccc(-n3cccn3)c2)C1` (stereo not drawn): the “hERG current change (%, negative = inhibition) at 10uM” value is recorded as -50.2%.
Regarding `Cc1ccnc(N2CCC(C(=O)NCc3ccc(F)cc3)CC2)n1`, the “hERG current change (%, negative = inhibition) at 10uM” value is -12%.
Take `OCC[C@H]1C[C@@H](O)[C@H](O)[C@]2(OCc3ccccc32)O1`: the “hERG current change (%, negative = inhibition) at 10uM” value is recorded as -0.346%.
Then `CC(=O)c1cccc(NC(=O)N2CC(C)OC(C)C2)c1` (stereo not drawn), with 10.4%.
Take `O=C(COc1ccccc1)Nc1cccc(-c2nc3ccccc3[nH]2)c1`: the “hERG current change (%, negative = inhibition) at 10uM” value was -67%.
As to `CCn1c(=N)n(CC(O)c2ccco2)c2ccccc21.Cl` (stereo not drawn), the “hERG current change (%, negative = inhibition) at 10uM” value was -30.7%.
On to `CCNc1nc(-c2ccc(OC(F)F)cc2)c(C)s1`, for which the “hERG current change (%, negative = inhibition) at 10uM” value turned out to be 15.1%.
For `CCn1cc(C(=O)N2CC(C)CC(C)C2)c(=O)c2cc(S(=O)(=O)N(C)C)ccc21` (stereo not drawn) the value was -8.98%; for `O=C(NCCc1ccc(Cl)cc1)C1CCN(c2cnccn2)CC1`, -35.3%; for `CSc1ccc(S(=O)(=O)NCc2ccccc2)cc1`, 13.1%.
Consider `CCn1c(NC2CCCCC2)nc2ccccc21`, for which the “hERG current change (%, negative = inhibition) at 10uM” value is given as -15%.
For the compound `COc1ccc(-c2nn(-c3ccccc3)cc2C(=O)NCCCn2ccnc2)cc1`, the “hERG current change (%, negative = inhibition) at 10uM” value is -39.4%.
Regarding `COc1ccc(CN2C=C3C(=O)C(C)(OC(=O)C4CCCC4)C(=O)C=C3C=C2c2ccsc2)cc1` (stereo not drawn), the “hERG current change (%, negative = inhibition) at 10uM” value was -64.4%.
In the case of `O=S(=O)(O)c1cnccc1Nc1cccc(C(F)(F)F)c1`, the “hERG current change (%, negative = inhibition) at 10uM” value is given as 5.95%.
With `O=C(Nc1ccc(N2CCN(C(=O)c3cccs3)CC2)cc1)c1ccc(F)cc1`, the “hERG current change (%, negative = inhibition) at 10uM” value was -15.3%.
In the case of `Cn1cc(-c2nnnn2-c2ccccc2)c(=O)c2ccccc21`, the “hERG current change (%, negative = inhibition) at 10uM” value turned out to be -8.94%.
Turning to `CCOC(=O)C1CCN(CCC(=O)Nc2ccc(C)cc2)CC1`, the “hERG current change (%, negative = inhibition) at 10uM” value was determined as -32.4%.
With `CC1(C)Cc2nc3scc(NC(=O)c4ccccc4)c3cc2CO1`, the “hERG current change (%, negative = inhibition) at 10uM” value is -0.679%.
Take `COc1ccc(-c2cccc(NS(=O)(=O)c3ccc([N+](=O)[O-])cc3)c2)nn1`: the “hERG current change (%, negative = inhibition) at 10uM” value was -15.2%.
For `Clc1ccccc1-c1nnc2sc(-c3cccs3)nn12`, the “hERG current change (%, negative = inhibition) at 10uM” value is -4.57%.
`COc1cc(C(=S)N2CCC(Cc3ccccc3)CC2)ccc1OCC(N)=O`: the “hERG current change (%, negative = inhibition) at 10uM” value was -46.8%.
For the compound `COc1cc2[nH]c3c(N4CCN(c5ccccn5)CC4)ncnc3c2cc1OC`, the “hERG current change (%, negative = inhibition) at 10uM” value is reported as 13.1%.
Turning to `CCOc1cccc(N(C(=O)c2ccco2)C(C(=O)NC2CCCC2)c2cccnc2)c1` (stereo not drawn), the “hERG current change (%, negative = inhibition) at 10uM” value is given as 0.854%.
For `Cc1ccc(C(=O)N/C(=C\c2cccs2)C(=O)N2CCCCCC2)cc1`, the “hERG current change (%, negative = inhibition) at 10uM” value is listed as -50.7%.
Consider `COc1ccccc1NC(=O)N1CCN(c2ccnc3cc(Cl)ccc23)CC1`, for which the “hERG current change (%, negative = inhibition) at 10uM” value is reported as -80.5%.
In the case of `C=CCNC(=O)c1onc(CSc2ccc(F)c(F)c2)c1C(=O)O`, the “hERG current change (%, negative = inhibition) at 10uM” value is recorded as 22.4%.
With `CCC(C)[C@H]1CNC(=O)C(=O)N1CCCc1cc(OC)c(OC)c(OC)c1` (stereo partly drawn), the “hERG current change (%, negative = inhibition) at 10uM” value was found to be 9.16%.
Regarding `O=C(CSc1nc(=O)n(CCCN2CCOCC2)c2c1CCC2)Nc1ccc(F)cc1`, the “hERG current change (%, negative = inhibition) at 10uM” value is -39.5%.
For the compound `CC(C(=O)N1CCc2ccccc21)N1CCc2ccccc2C1` (stereo not drawn), the “hERG current change (%, negative = inhibition) at 10uM” value was -18.9%.
`Nc1c(Cl)c(Cl)nc(C(=O)OCC(=O)N2CCCC2=O)c1Cl`: the “hERG current change (%, negative = inhibition) at 10uM” value is -22.5%.
`O=C(CCN1CCN(C/C=C/c2ccccc2)CC1)Nc1cccc(F)c1`: the “hERG current change (%, negative = inhibition) at 10uM” value is listed as -77.9%.
For the compound `COc1ccc(NC(=O)c2ccc(Cl)c(S(=O)(=O)N3CCc4ccccc4C3)c2)cn1`, the “hERG current change (%, negative = inhibition) at 10uM” value amounted to -46.8%.
Then `COC(=O)c1ccc(NC(=S)Nc2cccc(C)n2)cc1`, with -0.48%.
For `O=C(CCCc1nc2ccccc2s1)NCc1cccnc1` the value was 0.483%; for `Cc1cc(C)cc(NC(=O)N2CCN(Cc3ccc4c(c3)OCO4)CC2)c1`, -59%; for `O=C(NCC1CCCO1)c1cnn2c1NC(c1ccccc1)CC2C(F)(F)F` (stereo not drawn), 1.68%.
Regarding `CN1CCC(=O)N([C@H](CSc2ccccc2)Cc2ccccc2)CC1`, the “hERG current change (%, negative = inhibition) at 10uM” value was -45.8%.
In the case of `Cn1nc(C(F)(F)F)c(-c2ccc(F)cc2)c1NC(=O)c1ccco1`, the “hERG current change (%, negative = inhibition) at 10uM” value is given as -32.8%.
As for `CCN(CC(=O)NCc1cccs1)C(=O)CCCOc1ccc(C(C)(C)C)cc1`, the “hERG current change (%, negative = inhibition) at 10uM” value was -52.6%.
On to `CCOc1ccccc1CN1CCCC(C(=O)Nc2cccc(-n3cccn3)c2)C1` (stereo not drawn), for which the “hERG current change (%, negative = inhibition) at 10uM” value was -69.5%.
As for `Cc1ccc(-n2ncc3c2CC(C)(C)CC3NC(=O)c2ccc[n+]([O-])c2)cc1` (stereo not drawn), the “hERG current change (%, negative = inhibition) at 10uM” value is -1.89%.
